# The sample as a whole holds a higher share of hits than the screen did.
# IMPase Li inh: qHTS Assay for Identifying the Cell-Membrane Permeable IMPase Inhibitors: Potentiation with Lithium; CHO-M1 cells, IP1 TR-FRET (IP-One), carbachol + lithium; Potency, µM (series often up to 59.4 µM), inactives show at the highest dose activity, negative = IMPase inhibition, most hits filed as inhibitors; 210,000 compounds, 0.35% hits; AID 1457, 2008;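 note: IP1 builds up when IMPase is blocked and the TR-FRET signal falls; potency is the fitted concentration of half-maximal effect; plate controls were basal vehicle for no effect and high inhibitor control for full effect; nearly all actives have a fitted effect of over 50% in size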
#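 CHO cells stably expressing M1 receptor (2000/well, cultured 16–30 h) treated 30 min at 37C with compound plus low lithium. Cytosolic IP1 by TR-FRET (665/620 ratio and 620 channel) after 10 min lysis; AC50 by Hill fit.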
# 15-hLO-2 inh: qHTS Assay for Inhibitors of 15-hLO-2 (15-human lipoxygenase 2). purified 15hLO-2, xylenol orange hydroperoxide absorbance. 110,000 compounds, 0.56% hits. Potency, µM (series often up to 57.1 µM), for inactives: top-dose activity change, negative = inhibition, usual class: inhibitors. Polyunsaturated fatty acid lipoxygenase ALOX15B (Homo sapiens), O15296; note: potency is the fitted concentration of half-maximal effect; nearly all actives have a fitted effect of over 60% in size
#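 Read-out: hydroperoxide product oxidises ferrous iron, measured as xylenol orange complex via the 573-to-405 nm absorbance ratio after 30 min. Reaction: 50 nM enzyme, 15 min compound preincubation, 45 uM arachidonic acid, 90 min RT, Hepes pH 7.5 with Triton X-100.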
# PNC assembly inh: High Content Assay for Compounds that inhibit the Assembly of the Perinucleolar Compartment; PC3M PTB-GFP, PNC prevalence imaging, 16 h; hits give low values; activity change (PNC), negative = inhibition, % at 10 µM; 140,000 compounds, 3.1% hits;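 active = readout at or below -70, meaning at least 70% loss of cells showing the perinucleolar compartment, a nuclear body marking cancer cells; inconclusive = readout between -30 and a set limit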;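 note: plate controls were DMSO wells for no effect and camptothecin positive control wells for full effect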
#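 Compounds are pinned in duplicate onto adhered PC3M cells stably expressing GFP-tagged PTB and incubated 16 h at 37 C. Cells are then fixed, nuclei stained with Hoechst, and PNC-positive cells counted.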
# 12-hLO inh: qHTS Assay for Inhibitors of 12-hLO (12-human lipoxygenase); purified 12-hLO, xylenol orange hydroperoxide absorbance; 150,000 compounds, 0.12% hits; Potency, µM (highest dose often 57.1 µM), inactives show at the highest dose activity change, negative = inhibition, most hits filed as inhibitors; Polyunsaturated fatty acid lipoxygenase ALOX12 (Homo sapiens), P18054; AID 1452, 2008; note: potency is the fitted concentration of half-maximal effect; nearly all actives have a fitted effect of over 55% in size
# Target sequence (P18054 whole entry, looked up): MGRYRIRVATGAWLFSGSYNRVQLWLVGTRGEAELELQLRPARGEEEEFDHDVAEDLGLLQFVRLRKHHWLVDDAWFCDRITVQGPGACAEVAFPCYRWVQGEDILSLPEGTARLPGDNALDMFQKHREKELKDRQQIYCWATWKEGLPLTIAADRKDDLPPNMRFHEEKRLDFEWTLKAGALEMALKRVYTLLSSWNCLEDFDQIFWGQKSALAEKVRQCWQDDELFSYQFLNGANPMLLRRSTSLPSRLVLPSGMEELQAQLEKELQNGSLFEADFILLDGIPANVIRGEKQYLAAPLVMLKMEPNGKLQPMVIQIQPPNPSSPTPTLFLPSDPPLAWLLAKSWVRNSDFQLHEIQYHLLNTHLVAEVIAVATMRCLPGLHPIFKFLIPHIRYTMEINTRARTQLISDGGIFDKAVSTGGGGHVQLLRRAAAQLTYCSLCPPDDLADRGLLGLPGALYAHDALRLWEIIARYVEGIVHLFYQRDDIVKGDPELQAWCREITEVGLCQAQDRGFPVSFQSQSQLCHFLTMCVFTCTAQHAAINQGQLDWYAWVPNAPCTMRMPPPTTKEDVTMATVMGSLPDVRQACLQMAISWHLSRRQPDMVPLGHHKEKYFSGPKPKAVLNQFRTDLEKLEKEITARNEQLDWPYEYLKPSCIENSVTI
#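 Hydroperoxide output read as Fe(III)-xylenol orange absorbance, 573-to-405 nm ratio, after 30 min reaction with 40 uM arachidonic acid. Enzyme: 150 nM purified human 12hLO, 15 min compound preincubation; 25 mM Hepes pH 7.0, room temperature.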
# IMPase cell inh: qHTS Assay for Identifying the Cell-Membrane Permeable IMPase Inhibitors; Inositol monophosphatase 1 (Rattus norvegicus), P97697; CHO-M1 cells, IP1 accumulation, HTRF TR-FRET ratio; inhibition (IP1 accumulation), % at 46.1 µM; 120,000 tested, under 10 active; AID 901, 2007; active = well fitted curve in the direction sought with a large enough effect in the signal ratio, not every such curve was filed as active; inconclusive = small, poorly fitted or top-dose-only effect, or a change in a side signal; inactive = no such curve, though single readings can be large or run the other way; the % refers to the signal ratio;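 note: cells stimulated with carbachol in lithium chloride buffer; plate controls were DMSO basal wells for no effect and reference inhibitor wells for full effect; higher means more IMPase inhibition seen as more IP1 and lower FRET ratio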
#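 Carbachol-driven Gq signalling in CHO-M1 cells (2000/well) generates IP1. Compounds that block IMPase raise IP1 and so reduce the FRET signal from Eu-anti-IP1 and d2-IP1 after a 10 min room-temperature lysis.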
# * = called active by the depositor; ? = inconclusive; . = no result given; ! = not active in a repeat; [ ] = another dose, or the depositor's remark. Unless noted, calls come from the whole dose curve; as a rule, active = well fitted curve in the direction sought with a large enough effect; inconclusive = small, poorly fitted or top-dose-only effect, or another doubt; inactive = no such curve, though single readings can be large; an effect the other way counts as inactive or inconclusive. Unless noted, % is set by controls: 0 for no effect and ±100 for the full control effect.
SMILES,IMPase Li inh,15-hLO-2 inh,PNC assembly inh,12-hLO inh,IMPase cell inh
CN[C@H]1C[C@H]2O[C@@](C)([C@H]1OC)n1c3ccccc3c3c4c(c5c6ccccc6n2c5c31)C(=O)NC4,5%,.,-115*,7%,.
CCn1cc(C(=O)O)c(=O)c2cc3c(cc21)OCO3,7.9µM*!,8%,?,-5%,1[20.6 µM]
O=[N+]([O-])c1ccc(O[C@H]2O[C@@H](CO)[C@@H](O)[C@@H](O)[C@@H]2F)c([N+](=O)[O-])c1,.,-2%,.,-5%,3
COc1ccc2c(c1)[C@]13CCCC[C@@H]1[C@H](C2)NCC3,.,15%,.,-4%,18
Cc1cc(CN(C)C)c(OC(=O)N(C)C)cc1C,.,0%,-122*,2%,7
COc1ccc(CN2CCCCC2c2cccnc2)cc1C (stereo unspecified),7%[38.3 µM],10%,34,-1%,9
CC/C(=N\N1CCCCCC1)c1c(O)n(-c2ccccc2C)c(=O)[nH]c1=O,4%,.,-95*,0%,.
O=C(O)[C@H]1[C@H](C(=O)O)[C@H]2CC[C@@H]1O2,.,7%,.,3%,5
N#CC(=Cc1ccc(O)c(O)c1)C(N)=S,42%,.,.,.,.
COC(=O)CSC1=NP(=S)(SCC(=O)OC)N2CCCC2=C1C#N (stereo unspecified),6%[38.3 µM],-9%,-127*,-9%,-5
CC12CC(c3ccccc3O1)C(C(=O)OCc1ccccc1)C(=O)N2 (stereo unspecified),11%,.,-119*,-1%,15
Cc1cc[c]([Sb]2[O][C@H]([C@H](O)[C@H](O)C(=O)O)[C@@H](CO)[O]2)cc1,.,-14%[11.4 µM],.,-4%[11.4 µM],.
COc1cc(CC2(CCc3ccncc3)C(=O)NC(=O)NC2=O)cc(OC)c1OC,-5%,.,.,.,.
O=c1c2ccccc2nc(CSc2ncnc3nc[nH]c23)n1-c1ccccc1,?,6%,15,-7%,?
CC(=O)OCC1=C(C(=O)[O-])N2C(=O)[C@@H](NC(=O)CCC[C@@H](N)C(=O)[O-])[C@@H]2SC1.[Zn+2],.,-10%,.,-5%,6
CN1C2CCC1/C(=C/c1ccccn1)C(=O)/C2=C\c1ccccn1,19%,.,-109*,-1%,.
CCC(=Nc1cc(OC)ccc1OC)c1c(O)[nH]c(=O)[nH]c1=O,2%[38.3 µM],-5%,48,0%,8
O=C(O)[C@@H](O)[C@@H](O)[C@@H]1[O][Sb][O][C@@H]1CO,.,9%[11.4 µM],.,1%[11.4 µM],.
c1ccc(CCN2CCC(N3CCN(c4ccccc4)CC3)CC2)cc1,8%[38.3 µM],49%,-100*,1%,-2
CC(=O)c1ccc(-c2ccccc2)cc1,-1%,.,-88*,1%,.
CC1CCCN(C(=O)CCl)C1 (stereo unspecified),3%,.,-116*,0%,.
COc1cc2c3cc1Oc1cc(ccc1O)C[C@@H]1c4c(cc(OC)c(O)c4Oc4ccc(cc4)C[C@H]3N(C)CC2)CCN1C,6%,.,-97*,-2%,.
CC[C@@]1(O)C(=O)OCc2c1cc1n(c2=O)Cc2cc3cc(O)ccc3nc2-1,10µM*,-30%,.,-15%,.
CC[C@@]1(O)C(=O)OCc2c1cc1n(c2=O)-c2cc3ccccc3nc2C1,?,7%[0.0915 µM],.,-2%[0.00818 µM],.
C[C@@H]1[C@H]2C=C[C@@H]1[C@@H](c1c3ccc(=O)c(O)c-3oc3c(O)c(O)ccc13)[C@@H]2C(=O)O,.,?,.,-23%[11.4 µM],.
SMILES,IMPase Li inh,15-hLO-2 inh,PNC assembly inh,12-hLO inh,IMPase cell inh
Clc1ccc(CNC2CN3CCC2CC3)cc1 (stereo unspecified),10%,.,-80*,-1%,.
C[C@H](N)c1cccc(Cl)c1Cl,.,14%,.,-3%,4
O=C(Cn1cc(C(=O)c2ccccc2F)c2ccccc21)NCc1ccco1,8.9µM*,-2%,10,2%,6
CCCC1C(C#N)=C(N)Oc2c1c(=O)oc1ccccc21 (stereo unspecified),-3%,.,-98*,-1%,0
CCCCn1c(O)c(C(CC)=NCCc2ccccc2)c(=O)[nH]c1=O,4%[38.3 µM],-17%,7,-18%,-1
Cn1c(=O)cc(OCC(=O)N2CCC3(CC2)OCCO3)c2ccccc21,23%[38.3 µM],7%,-95*,0%,-3
CCCN1CCc2cccc3c2C1Cc1ccc(O)c(O)c1-3 (stereo unspecified),14%,.,.,.,.
N#CC(C#N)=NNc1ccc(OC(F)(F)F)cc1,-2%,16µM*,.,-5%,.
C[C@]12Cc3cn4c(nc3C=C1CC[C@H]1[C@@H]2CC[C@@]2(C)[C@H]1CC[C@@]2(O)C#N)nc1ccccc14,.,16%,.,-7%,2
O=c1cc(-c2ccc(O)c(O)c2)oc2cc(O)cc(O)c12,24%,16µM*,.,?,9
COc1ccc(CCN(C)Cc2ccncc2)cc1OC,10%[38.3 µM],-13%,-91*,-8%,4
CCCN(CCC)C(=O)Cc1c(-c2ccc(Cl)cc2)nc2c(Cl)cc(Cl)cn12,10µM*,-5%,.,-4%,1
CC(C)n1cc2c3c(cccc31)[C@@H]1C[C@H](C(=O)O[C@@H](C)[C@H](C)O)CN(C)[C@H]1C2,.,19%,.,-2%,1
CCOC(=O)c1c(C)c(P(=S)(N2CCOCC2)N2CCOCC2)n(C)c1C,-6%[38.3 µM],12%,-121*,-3%,8
Ic1ccccc1CN[C@@H]1C2CCN(CC2)[C@H]1C(c1ccccc1)c1ccccc1,.,36%,.,-3%,9
CN1CCN(c2ccc([N+](=O)[O-])c3[nH]o[n+](=O)c23)CC1,.,-4%[11.4 µM],.,1%[11.4 µM],.
CCCCn1c(O)c(C(CC)=Nc2cccc(C(=O)O)c2)c(=O)[nH]c1=O,20%[38.3 µM],2%,-90*,4%,7
CCC(=NCCC(c1ccccc1)c1ccccc1)c1c(O)[nH]c(=O)[nH]c1=O,12%,.,-96*,-2%,.
Cc1ccc(N2C(=O)NC(=O)/C(=C/C=C/c3ccco3)C2=O)cc1,15%,.,?,-12%,-6
Cc1cc2c(C(C)C)c(O)c(O)c(C=O)c2c(O)c1-c1c(C)cc2c(C(C)C)c(O)c(O)c(C=O)c2c1O,10%,3.5µM*,?,?,-2

# Screening results deposited in PubChem BioAssay by National Center for Advancing Translational Sciences (NCATS).
